# Mtb FBA inh – Mtb FBA enzyme inhibitors, primary screen, biochemical, fluorescence, strain H37Rv | hit rate 2.3% among 360,000 | purified M. tuberculosis FBA, fluorescence read-out | inhibition, % at 1 µM | Fructose-bisphosphate aldolase (Mycobacterium tuberculosis (strain ATCC 25618 / H37Rv)), …; in the data active means inhibition above about 27%;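 further: 0% = vehicle and 100% = reference inhibitor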
# UGM FP inh – M. tuberculosis UGM enzyme inhibitors, primary screen, biochemical, fluorescence polarization, single point. inhibition, % at 10 µM. purified UGM, fluorescence polarization probe displacement. AID 504406, 2011. hit rate 0.06% among 320,000; in the data active means inhibition above about 10%, passing the limit was not always enough
# Target sequence (P9WIQ1 whole entry, looked up): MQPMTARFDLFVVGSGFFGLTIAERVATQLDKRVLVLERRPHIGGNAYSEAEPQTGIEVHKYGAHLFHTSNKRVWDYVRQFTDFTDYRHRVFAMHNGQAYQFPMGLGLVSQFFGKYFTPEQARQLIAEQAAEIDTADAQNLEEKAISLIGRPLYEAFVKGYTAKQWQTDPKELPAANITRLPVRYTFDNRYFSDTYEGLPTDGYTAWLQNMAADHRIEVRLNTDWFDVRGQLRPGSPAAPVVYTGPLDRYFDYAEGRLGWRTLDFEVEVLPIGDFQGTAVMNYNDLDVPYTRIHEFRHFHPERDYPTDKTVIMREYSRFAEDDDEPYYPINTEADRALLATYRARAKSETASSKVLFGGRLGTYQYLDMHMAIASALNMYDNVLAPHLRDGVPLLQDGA
# Rv3671c protease – Rv3671c serine protease inhibitors, primary screen, biochemical, fluorescence polarization, M. tuberculosis H37Rv | P9WHR9 | inhibition, % at 5.96 µM | hit rate 0.048% among 320,000; in the data active means inhibition above about 38%;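 further: extracellular domain of Rv3671c used as enzyme; 0% = enzyme with DMSO and 100% = no enzyme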
# GDH-TPI inh – GDH-TPI coupling enzyme inhibitors, primary screen, artefact control for M. tuberculosis FBA inhibitor project, biochemical, absorbance, full deck | GDH-TPI coupled enzyme counterscreen, NADH absorbance | AID 588335, 2011 | hit rate 1.2% among 360,000 | inhibition, % at 4.8 µM; in the data active means inhibition above about 30%;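 further: 0% = DMSO wells and 100% = wells lacking the enzyme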
# Mtb bLac sens – beta-lactam sensitization of Mtb H37Rv, H37Rv; M. tuberculosis H37Rv growth with meropenem, percent inhibition; inhibition, % at 25 µM; hit rate 0.27% among 330,000; call rule not given here;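 further: growth measured after seven days incubation then overnight dye step; 0% = bacteria only wells and 100% = bacteria with antibiotic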
# FadD28 binding – inhibitors of FadD28 bisubstrate probe binding, primary screen, biochemical, fluorescence polarization, single point; Mycobacterium tuberculosis FadD28 fatty-acid-AMP ligase; inhibition, % at 12.5 µM; hit rate 0.22% among 360,000; in the data active means inhibition above about 8.5%, passing the limit was not always enough
# Numbers without * were called inactive; / = no result shown; + = active, no number. Hits are enriched below; roughly 3.7% of the tested compounds scored in any of these assays.
SMILES,Mtb FBA inh,UGM FP inh,Rv3671c protease,GDH-TPI inh,Mtb bLac sens,FadD28 binding
Cc1ccc(-n2c3nc(=O)[nH]c(=O)c-3cc3c(C)nn(-c4ccccc4)c32)c(C)c1,+,2,-3,21,3,-3
Cc1nc(-c2cccc(NC(=O)c3cccs3)c2)cs1,-11,1,-12,13,-2,-5
Cn1c(C(=O)NCCC2=CCCCC2)cc2c(=O)n3ccccc3nc21,114*,1,-1,4,2,0
COc1ccccc1CCN=C(N)NS(=O)(=O)c1ccc(F)cc1,1,-1,-8,1,-8,0
COc1cc2ccc(CC(N)=O)cc2cc1OC,4,/,/,-12,/,-4
CCc1cccc2c(C(=O)COC(=O)c3ccc(O)cc3)c[nH]c12,-1,3,-113,0,-2,34*
CCN1CCSc2ccc(C(=O)NCc3ccccc3C)cc21,129*,0,8,12,4,-1
CCn1c(CSc2nnc3ccccn23)nc2cc(C(=O)O)ccc21,7,6,27,2,7,13*
C/C(=N\Nc1nccnc1Cl)c1ccc(O)c(C)c1,2,0,9,44*,0,1
Cc1ccc(-c2ccc(/C=N/n3cnnc3)o2)cc1Cl,7,1,-8,36*,96,-6
CCCCC1CC2=C(C(=O)OC(C)(C)O2)C(c2cccc3ccccc23)O1 (configuration not stated),1,/,/,/,/,-2
CC(=O)c1ccc(N2CCN(C(=O)C3CCCN(c4ncnc5c4nc4n5CCCCC4)C3)CC2)cc1 (configuration not stated),3,0,5,31*,1,-2
O=C1COc2ccc(S(=O)(=O)CCC(=O)NC3CCCCC3)cc2N1,2,0,-2,7,-2,1
CN1c2ccsc2/C(=N/NC(=O)c2c(F)cccc2F)CS1(=O)=O,0,4,2,34*,63,-5
O=C(O)CCn1c(CO)nc2ccccc21,1,-1,5,5,3,-3
CCC(c1ccccc1)c1noc(CCN(CC)CC)n1 (configuration not stated),1,/,/,-5,/,-2
CCc1noc(C)c1C(=O)OC(C)C(=O)Nc1ccc(Cl)cn1 (configuration not stated),-4,3,-1,-11,-2,-4
Cc1cc(C)c2c(N=NN3CCCCC3)[nH]nc2n1,2,-2,-2,12,-3,-3
N#Cc1c(N)nc2c(c1-c1ccco1)CCCCC2,12,0,-8,14,24,-1
N#C/C(=C\c1ccc[nH]1)C(=O)NCC1CCCO1 (configuration not stated),1,-6,7,35*,7,-3
O=C1OC(CN(Cc2ccccc2)Cc2ccccc2)CN1N=Cc1ccc([N+](=O)[O-])o1 (configuration not stated),1,/,/,18,/,-1
Cc1cc(N/N=C/c2ccco2)c2ccccc2n1,9,-1,-1,-2,5,-3
Clc1ccc(Cn2cc(/C=N/n3cnnc3)c3ccccc32)c(Cl)c1,2,3,-1,10,2,-1
CN1C(=O)SC(Nc2cccc3ccccc23)C1=O (configuration not stated),5,1,7,-7,73,-1
CCC(=O)NC(=S)Nc1cccc(-c2nc3ncccc3o2)c1,-1,4,-11,10,-5,-3
NC(=O)C1CCN(C(=O)c2cc(-c3ccc(Cl)s3)nc3ccccc23)CC1,127*,1,-2,34*,2,-2
O=C(Nc1nccs1)C1CCCN1/C=C/C(=O)C(F)(F)F (configuration not stated),2,6,6,35*,0,-1
CCOC(=O)c1cc2nc(-c3ccccc3)cc(C)n2n1,8,1,-3,7,-2,0

# Screening data as filed in PubChem.
